Measurements from PubChem BioAssay (NCATS).
Values joined by “and” are separate entries in the source; they are usually repeats but may differ in a detail not shown here. Identical values can stand only once. Inconclusive results are not listed. Where a call stands in place of a potency, no number is given. A number with no mark means an inactive call. Active and inactive are the calls of the source. Calls follow the shape of the dose curve; as a rule, active = well fitted cell-killing curve with a large enough effect; inconclusive = small, poorly fitted or top-dose-only effect, or effect the other way; inactive = no such curve, though single readings can be large or run the other way.

What was measured:
[1] = Viability qHTS for spleen associated tyrosine kinase inhibitor (SYKi) naive MV4-11 cells (AID 1963823); also: nearly all actives have a fitted effect of over 40% in size
Method in brief: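 Viability of MV4-11 AML cells lacking prior SYK inhibitor exposure is scored by CellTiter-Glo luminescence following 72 hr compound incubation at 37 C, 5% CO2, seeded at 500 cells per well.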

[2] = Viability qHTS for spleen associated tyrosine kinase inhibitor (SYKi) drug resistant MV4-11 cells (AID 1963824); also: nearly all actives have a fitted effect of over 35% in size
Method in brief: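 CellTiter-Glo luminescence, read 10 min after reagent addition, reports viability after a 72 hr compound exposure. Cells are an MV4-11 line made resistant to SYK inhibition, seeded at 500 per well onto compound-containing plates.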
Potency is read from the fitted curve at half-maximal effect.

Row | Structure (SMILES) | Potency [1] | Potency [2] | viability (% of control) [1] | viability, % of control [2]
1 | CCOC(=O)C1=C(N)Oc2ccc(Cl)cc2C1C(C#N)C(=O)OCC (stereo not drawn) | inactive | inactive |  | 
2 | OC[C@H]1O[C@@H](OC[C@H]2O[C@@H](OCc3ccccc3)[C@H](O)[C@@H](O)[C@@H]2O)[C@H](O)[C@@H](O)[C@@H]1O | inactive | inactive |  | 
3 | CC1(C)C[C@H](O)C[C@@]2(C)[C@H]1[C@H](O)C=C1COC(=O)[C@@]12O | inactive | inactive |  | 
4 | COc1cc2c(cc1OC)C(C(C(=O)N(CCc1ccc(OC)c(OC)c1OC)CCc1ccc(OC)c(OC)c1OC)c1ccccc1)=NCC2 (stereo not drawn) | 15 µM (active) | 21.1 µM (active) |  | 
5 | NC(=O)CCCSc1nc(N)nc(-c2c(Cl)cc3c4c(cccc24)COC3)n1 | 0.0651 µM (active) | 0.092 µM (active) |  | 
6 | CC/C=C\C[C@H]1C(=O)C=C[C@@H]1CCCCCCCC(=O)O | 16.4 µM (active) | 23.1 µM (active) |  | 
7 | CC1(C)CCC2(C(=O)OC3OC(COC4OC(CO)C(O)C(O)C4O)C(O)C(O)C3O)CCC3(C)C(=CCC4C5(C)CCC(OC6OCC(O)C(O)C6O)C(C)(C)C5CCC43C)C2C1O (stereo not drawn) |  |  | 56.1% [at 9.25 µM] | 90.4% [at 9.25 µM]
8 | COc1cc(/C=C/C(=O)OC[C@H]2O[C@@H](OC3CC(C)=C(C(=O)O)C(C)(C)C3)[C@H](O)[C@@H](O)[C@@H]2O)cc(OC)c1O (stereo partly drawn) | inactive | inactive |  | 
9 | CC(O)/C=C/C1C(C)C(O[C@@H]2O[C@H](CO)[C@@H](O)[C@H](O)[C@H]2O)C(O)CC1(C)C (stereo partly drawn) | inactive | inactive |  | 
10 | O=C(/C=C/c1ccccc1)O[C@@H]1[C@@H](CO)O[C@@](CO)(O[C@H]2O[C@H](CO)[C@@H](O)[C@H](O)[C@H]2O)[C@H]1O | inactive | inactive |  | 
11 | NCCCC[C@H](NC(=O)[C@@H](NC(=O)[C@H](Cc1c[nH]c2ccccc12)NC(=O)[C@H](CCCCN)NC(=O)[C@H](CCCCN)NC(=O)[C@H](Cc1c[nH]c2ccccc12)NC(=O)[C@H](Cc1c[nH]c2ccccc12)NC(=O)[C@H](CCCCN)NC(=O)[C@@H](N)CCCCN)C(c1ccccc1)c1ccccc1)C(N)=O | 8.33 µM (active) | 10.5 µM (active) |  | 
12 | CC(CN1c2ccccc2Sc2ccccc21)N(C)C (stereo not drawn) | inactive | inactive |  | 
13 | CCC/C=C/C(=O)O[C@H]1CC(C)(C)CC2[C@]13[C@H](O)O[C@@]21CCC2[C@@]4(C)CC[C@H](O[C@@H]5O[C@H](C(=O)O)[C@@H](O)[C@H](O[C@@H]6O[C@H](CO)[C@H](O)[C@H](O)[C@H]6O[C@@H]6O[C@@H](C)[C@H](O)[C@@H](O)[C@H]6O[C@@H]6OC[C@](O)(CO)[C@H]6O)[C@H]5O[C@@H]5O[C@H](CO)[C@H](O)[C@H](O)[C@H]5O)C(C)(C)C4CC[C@@]2(C)[C@]1(C)C[C@H]3OC(C)=O (stereo partly drawn) |  |  | 57.2% [at 9.25 µM] | 66.3% [at 9.25 µM]
14 | CCCN(CCC)C(=O)C(CCC(=O)OCCCN1CCN(CCOC(=O)Cc2c(C)n(C(=O)c3ccc(Cl)cc3)c3ccc(OC)cc23)CC1)NC(=O)c1ccccc1 (stereo not drawn) | 23.1 µM (active) | 20.6 µM (active) |  | 
15 | C/C1=C\CC[C@H](C)CCO[C@@H]2O[C@H](CO[C@@H]3OC[C@](O)(COC1=O)[C@H]3O)[C@@H](O)[C@H](O)[C@H]2O | inactive | inactive |  | 
16 | CC1(C)C(=O)CCC2(C)C1C(O)C=C1COC(=O)C12O (stereo not drawn) | inactive | inactive |  | 
17 | COC(=O)C[C@@H]1C(C(=O)O)=CO[C@@H](O[C@@H]2O[C@H](CO)[C@@H](O)[C@H](O)[C@H]2O)/C1=C\COC(=O)/C=C/c1ccc(O)c(OC)c1 | inactive | inactive |  | 
18 | CCOC(=O)c1cnn(-c2ccccc2)c1NC(=O)c1cc2nc(-c3ccco3)cc(C(F)(F)Cl)n2n1 | inactive | inactive |  | 
19 | CC1=C2C=C(CO)C(CO)CCC2(C)CCC1=O (stereo not drawn) | inactive | inactive |  | 
20 | CC1(C)COC(=O)[C@@H]1O[C@@H]1O[C@H](CO)[C@@H](O)[C@H](O)[C@H]1O | inactive | inactive |  | 
21 | CC1OC(OC2C(CO)OC(OCC3OC(OC(=O)C45CCC(C)(C)CC4C4=CCC6C7(C)CCC(OC8OC(C(=O)O)C(O)C(OC9OC(CO)C(O)C(O)C9O)C8O)C(C)(C)C7CCC6(C)C4(C)CC5)C(O)C(O)C3O)C(O)C2O)C(O)C(O)C1O (stereo not drawn) |  |  | 92.6% [at 9.25 µM] | 105% [at 9.25 µM]
22 | CC1OC(OC2C(O)C(OC3CCC4(C)C(CCC5(C)C4CC=C4C6CC(C)(COC7OC(CO)C(O)C(O)C7O)CC(O)C6(C)CCC45C)C3(C)C)OC(C(=O)O)C2O)C(O)C(O)C1OC1OCC(O)C(O)C1O (stereo not drawn) |  |  | 54% [at 9.25 µM] | 85% [at 9.25 µM]

Row | Structure (SMILES) | Potency [1] | Potency [2] | viability (% of control) [1] | viability, % of control [2]
23 | CC(O)/C=C/C1(O)C(C)C(O)C(O[C@@H]2O[C@H](CO)[C@@H](O)[C@H](O)[C@H]2O)CC1(C)C (stereo partly drawn) | inactive | inactive |  | 
24 | C[C@@H](CN1CCC(n2c(=O)[nH]c3cc(Cl)ccc32)CC1)NC(=O)c1ccc2ccccc2c1 | 20.6 µM (active) | 11.6 µM (active) |  | 
25 | CC1(C)CCCC2(C)C(CO)C3CCC2C31 (stereo not drawn) | inactive | inactive |  | 
26 | COc1cc2ncnc(Nc3ccc(O)cc3)c2cc1OC | 3.26 µM (active) | 7.31 µM (active) |  | 
27 | C=C1[C@@H]2CC[C@@]3(C)[C@H](c4ccoc4)OC(=O)C[C@]13O[C@H]1CC(=O)C(C)(C)[C@H](CC(=O)OC)[C@]12C | inactive | inactive |  | 
28 | C=C(CCO)C(=O)OCC1OCC(OC(=O)C(=C)CCO[C@@H]2O[C@H](CO)[C@@H](O)[C@H](O)[C@H]2O)C(O)C1O (stereo partly drawn) | inactive | inactive |  | 
29 | CC(=O)O[C@@H]1[C@H](O[C@@H]2O[C@H](CO)[C@@H](O)[C@H](O)[C@H]2O)[C@@H](O[C@@H]2O[C@@H](C)[C@H](O)[C@@H](O[C@@H]3O[C@H](CO)[C@@H](O)[C@H](O)[C@H]3O)[C@H]2O)[C@H](OC(=O)[C@]23CCC(C)(C)C[C@H]2C2=CCC4[C@@]5(C)C[C@H](O)[C@H](O[C@@H]6O[C@H](C(=O)O)[C@@H](O)[C@H](O)[C@H]6O)[C@@](C)(C(=O)O)C5CC[C@@]4(C)[C@]2(C)CC3)O[C@@H]1C (stereo partly drawn) |  |  | 81.2% [at 9.25 µM] | 91.2% [at 9.25 µM]
30 | C[C@@H]1O[C@@H](O[C@H]2[C@H](O)[C@@H](O[C@@H]3O[C@H](CO)[C@H](O)[C@H](O)[C@H]3O)[C@H](O[C@H]3CC[C@@]4(C)C(CC[C@]5(C)C4CC=C4[C@@H]6CC(C)(C)CC[C@]6(C(=O)O[C@@H]6O[C@H](CO)[C@@H](O)[C@H](O)[C@H]6O)CC[C@]45C)C3(C)C)O[C@@H]2C(=O)O)[C@H](O)[C@H](O)[C@H]1O (stereo partly drawn) |  |  | 82.7% [at 9.25 µM] | 90.8% [at 9.25 µM]
31 | C=CC1(C)C=C2CCC3C(C)(C)C(O[C@@H]4O[C@@H](CO)[C@H](O)[C@H]4O)CCC3(C)C2CC1O[C@@H]1O[C@H](C)[C@H](O)[C@H](O)[C@H]1O (stereo partly drawn) | inactive | inactive |  | 
32 | CC1=CCC2C(C)(CO)CCCC2(CO)C1CO (stereo not drawn) | inactive | 16.4 µM (active) |  | 
33 | Cc1onc(C(=O)N2CCN(C(c3ccc(Cl)cc3)c3ccc(Cl)cc3)CC2)c1[N+](=O)[O-] | 4.11 µM (active) | 4.61 µM (active) |  | 
34 | CC1=CC2/C=C(\C)CCC(O)C/C=C/C(=O)OC23C(=O)NC(CC(C)C)C3C1C (stereo not drawn) | 8.93 µM (active) | 10 µM (active) |  | 
35 | CCOc1ccc(-n2c([C@@H](C)N(Cc3cccnc3)C(=O)Cc3ccc(OC(F)(F)F)cc3)nc3ncccc3c2=O)cc1 | 18.4 µM (active) | 16.4 µM (active) |  | 
36 | CC(C)CC1(C(=O)OCc2ccc(O[C@@H]3O[C@H](CO)[C@@H](O)[C@H](O)[C@H]3O)cc2)CC(=O)OC(C(=O)O)CC(=O)OCC2OC(O1)C(OC(=O)/C=C/c1ccc(O)cc1)C(O)C2O (stereo partly drawn) |  |  | 90.4% [at 9.25 µM] | 89.5% [at 9.25 µM]
37 | C=C(C(=O)OC[C@H]1O[C@@H](OC(=O)/C=C/c2ccccc2)[C@H](O)[C@@H](O)[C@@H]1O)C(O)CO (stereo partly drawn) | 7.96 µM (active) | 11.2 µM (active) |  | 
38 | COc1cc(COC2OC(CO)C(O)C(O)C2O)cc(OC)c1O (stereo not drawn) | inactive | inactive |  | 
39 | C[C@]1(O)CC[C@@H]2C(C(=O)O)=CO[C@@H](O[C@@H]3O[C@H](CO)[C@@H](O)[C@H](O)[C@H]3O)[C@@H]21 | inactive | inactive |  | 
40 | C/C(=C\CC[C@@H](C)[C@H]1CC(O)[C@@]2(C)C3CC[C@H]4C(C)(C)[C@@H](OC5OCC(O)C(O)C5OC5OC(CO)C(O)C(O)C5O)CC[C@@]45C[C@@]35CC(O)[C@]12C)C(=O)O (stereo partly drawn) | inactive | inactive |  | 
41 | C=CC(C)(O)CC[C@@H]1[C@@]2(C)CCCC(C)(C)C2CC[C@@]1(C)O (stereo partly drawn) | 25.9 µM (active) | 20.6 µM (active) |  | 
42 | C/C=C1/[C@H](O[C@@H]2O[C@H](CO)[C@@H](O)[C@H](O)[C@H]2O)OC=C(C(=O)OC)[C@H]1CC(=O)O[C@@H]1O[C@H](CO)[C@@H](O)[C@H](O)[C@H]1O | inactive | inactive |  | 
43 | Cc1c(NC(=O)c2cc3c(s2)CCCC3)cccc1-c1cn(C)c(=O)c(Nc2ccc(C3C(=O)N(C)CCN3C)cc2)n1 (stereo not drawn) | 20.6 µM (active) and 20.9 µM (active) | 7.31 µM (active) and 16.6 µM (active) |  | 
44 | CC1CCC2C(C)(C)CC(C)(CO)C2(O)C1C(=O)O (stereo not drawn) | inactive | inactive |  | 
